Sampled rows, rich in hits. Any-hit rate of the full collection: about 1.3%.
Efflux pump mplx – inhibitors of Candida antifungal efflux pumps expressed in yeast; S. cerevisiae Candida pump triplex, Nile Red efflux; inhibition, % at 10 µM; 330,000 compounds, 0.44% hits;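 active = plate passing quality check with inhibition over a set limit, or well fluorescence over plate mean plus 4 SD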;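 note: Nile Red retained in pooled yeast measured as flow cytometry median fluorescence; 0% = buffer negative control and 100% = Enniatin B positive control; higher means more Nile Red kept so more efflux inhibition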
CIT2-GFP yeast – modulators of TOR pathway CIT2-GFP in S. cerevisiae; GFP response vs DMSO, % at 10 µM; 320,000 compounds, 0.065% hits; S. cerevisiae CIT2-GFP strain, flow cytometry, 3 h; 100 means same as DMSO wells;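 active = GFP response relative to DMSO above a set limit, near the screen mean plus 3 SD, cut at about 150% in these data; inconclusive = Fewer than 70 cells measured for a yeast strain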;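 note: ratio of well median GFP fluorescence to mean of DMSO wells on the plate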
RPL19A TOR yeast – modulators of TOR pathway RPL19A-GFP in S. cerevisiae; S. cerevisiae RPL19A-GFP strain, flow cytometry, 3 h; active compounds read low; percent response vs DMSO, % at 10 µM; 330,000 compounds, 0.3% hits;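 active = percent response vs DMSO below 50%; inconclusive = fewer than 70 events counted for the yeast strain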;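 note: median channel GFP fluorescence of the barcoded RPL19A-GFP strain; ratio of sample median GFP to plate DMSO average so 100% = DMSO; lower means less RPL19A-GFP as with rapamycin TOR inhibition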
MEP2 TOR yeast – yeast TOR pathway MEP2-GFP modulation; 330,000 compounds, 0.51% hits; GFP response vs DMSO, % at 10 µM; S. cerevisiae MEP2-GFP strain, flow cytometry GFP, 3 h; 100% = DMSO control level; AID 2016;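 active = GFP response versus DMSO above a set limit, roughly screen mean plus 3 SD, cut at about 180% in these data; inconclusive = fewer than 70 cells counted for a yeast strain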;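 note: median GFP fluorescence of the barcode-gated MEP2-GFP cells per well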
LAP4-GFP MLPCN – alters LAP4-GFP fluorescence in TOR pathway yeast screen; 320,000 compounds, 0.34% hits; GFP response vs DMSO, % at 10 µM; S. cerevisiae LAP4-GFP multiplex, flow cytometry GFP, 3 h; median GFP as percent of DMSO wells;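 active = GFP response vs DMSO above a set limit, about the screen mean plus 3 SD, cut at about 150% in these data; inconclusive = under 70 cell events counted for the yeast strain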
AGP1-GFP MLPCN – alters AGP1-GFP fluorescence in TOR pathway yeast screen. S. cerevisiae AGP1-GFP multiplex flow cytometry, 3 h; GFP as percent of DMSO wells. GFP response vs DMSO, % at 10 µM. 320,000 compounds, 0.02% hits. AID 2066;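 active = GFP response relative to DMSO above a set limit, near screen average plus 3 SD, cut at about 150% in these data; inconclusive = fewer than 70 cells counted for the yeast strain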;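 note: median GFP channel fluorescence of the gated AGP1 strain per well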
An asterisk follows results filed as active; ? = inconclusive; nt = no result shown; + = active, no number; ! = not confirmed by another sample; [ ] = dose if it differs, or a comment.

SMILES	Efflux pump mplx	CIT2-GFP yeast	RPL19A TOR yeast	MEP2 TOR yeast	LAP4-GFP MLPCN	AGP1-GFP MLPCN
CC1CC(C)CN(CCCNC(=O)c2cc3c(=O)[nH]c4ccccc4c3n2C)C1 (stereo not given)	0	81	105	104	99	102
CCCn1c(=O)c2ccccc2n2c(SCc3c(C(=O)OCC)oc4ccccc34)nnc12	0	98	98	96	105	99
O=C(O)CC(NC(=O)/C(=C/c1ccccc1)NC(=O)c1ccccc1)c1ccccc1 (stereo not given)	0	?	37*[may fluoresce violet]	261*[may fluoresce violet]	44	?
CCOC(=O)C1CCN(C(=S)NC(=O)c2cccs2)CC1	0	98	87	132	97	16
Cc1nn(-c2ccccc2)c(Cl)c1C(=O)N(C)c1nc(-c2ccc(F)cc2)cs1	0	112	124	112	87	115
N=c1c(S(=O)(=O)c2ccccc2)cc2c(=O)n3ccccc3nc2n1CCCN1CCOCC1	0	?	86	233*[may fluoresce violet]	88	?
Cc1ccc(CNS(=O)(=O)c2cc(F)ccc2CN2C(=O)c3cccnc3C2=O)o1	0	109	96	93	91	99
O=S(=O)(Nc1cccc2cn[nH]c12)c1ccc(F)cc1	0	92	103	107	96	106
O=C(CSc1nnc2ccccn12)NNC(=O)c1ccc(F)cc1	0	105	107	98	95	104
COc1ccccc1NC(=O)NNC(=O)c1ccc2ccccc2c1O	0	78	114	102	82	98
COc1ccccc1CNC(=O)CN(C)S(=O)(=O)c1ccc(F)cc1	0	105	97	99	88	95
CN1CCc2c(sc3c2C(=O)NC(/C=C\c2ccccc2)N3)C1 (stereo not given)	0	?	59	673*[may fluoresce violet]	107	20
Cc1c(Cl)cccc1NC(=O)CSC(C)c1nc2ccccc2c(=O)[nH]1 (stereo not given)	0	98	102	93	90	97
Cc1ccc(S(=O)(=O)CCC(=O)c2ccc(F)cc2)cc1	0	164*	94	109	112	123
COC(=O)c1ccc(-c2nc(O)c3cnccn23)cc1	0	?	22*[may fluoresce violet]	325*[may fluoresce violet]	76	?
O=C(Nc1ccc(S(=O)(=O)N2CCCCC2)cc1)C1CCCCC1	0	?	61	256*[may fluoresce violet]	83	17
Cc1ccccc1Oc1ncnc2oc(-c3ccccc3)cc12	0	110	nt	267*	92	28
COc1ccc(/C=C(/NC(=O)c2ccco2)C(=O)N2CCOCC2)cc1	0	118	112	117	122	124
COc1cccc2cc(C(=O)N3CCN(C/C=C/c4ccccc4)CC3)c(=O)oc12	0	63	81	219*	106	89
O=C(NCc1ccccn1)C(=O)NCC1OCCN1C(=O)c1ccc(Cl)cc1 (stereo not given)	-3	101	94	95	83	89
O=C1Nc2ccc(Br)cc2/C1=C/C1CC=CCC1 (stereo not given)	0	97	79	91	192*	90
CCOC(=O)C(=Cc1ccc(F)cc1)C(=O)OCC	0	107	65	188*	122	25
CCN1/C(=C/C=C/c2oc3ccc4ccccc4c3[n+]2CC)Oc2ccc3ccccc3c21	0	+[may fluoresce green]	392	+[may fluoresce green]	+[may fluoresce green]	nt
COCCCn1c(=N)c(C(N)=S)cc2c(=O)n3cccc(C)c3nc21	0	101	101	104	115	100
CC(=O)Nc1ccc(S(=O)(=O)N2C(=O)c3cccc4cccc2c34)cc1	0	86	95	98	100	98
SMILES	Efflux pump mplx	CIT2-GFP yeast	RPL19A TOR yeast	MEP2 TOR yeast	LAP4-GFP MLPCN	AGP1-GFP MLPCN
COC(=O)c1ccc(NC(=O)c2ccc(NC(=O)c3ccco3)cc2)cc1	11*	98	101	100	86	91
Cn1cnnc1SCc1ccc(C(=O)N=Nc2c(O)n(C)c3ccccc23)cc1	0	102	98	101	101	101
Nc1ccc(C(=O)O)c(O)c1	0	79	?	94	384*![may fluoresce red]	84
O=C(NNC(=O)C(O)(c1ccccc1)c1ccccc1)C1CC1	0	94	92	90	92	93
COc1cc(S(=O)(=O)N2CCOCC2)ccc1NC(=O)c1cc2c(s1)CCC2	0	?	39*[may fluoresce violet]	233*[may fluoresce violet]	96	17
CCCCNC(=O)c1cc2c(=O)n3cccc(C)c3nc2n(Cc2ccncc2)c1=N	0	106	35*	132	98	93
COc1cc(OC)cc(N(C(=O)CNC(=O)c2ccco2)C(C(=O)NCC2CCCO2)c2ccccc2)c1 (stereo not given)	0	110	105	99	98	105
COc1ccc(Nc2cnn(-c3nc4ccccc4s3)c(=O)c2Cl)cc1	0	69	92	181*	103	18
C=C(C)C1CC=C(C)/C(=N/NC(=O)CNc2ccc(OCC)cc2)C1 (stereo not given)	0	?	59	207*[may fluoresce violet]	104	?
C/C(CCC12CC3CC(CC(C3)C1)C2)=N\NC(N)=S	0	95	95	96	184*	133
O=C(NC(=S)Nc1cccc(NC(=O)c2ccccc2Cl)c1)c1cccs1	-7	102	99	97	91	103
N#C/C(C(N)=O)=c1/ccc2c(c1)N1C3=C(CCCC3)CC3CCCCC31N=2 (stereo not given)	0	81	93	104	160*	90
COc1ccc(C(CNC(=O)Cc2c(F)cccc2Cl)N2CCCCC2)cc1 (stereo not given)	0	?	96	299*[may fluoresce violet]	76	19
N#C/C(=C/c1ccc(N2CCOCC2)o1)c1ccc(Br)cc1	0	102	100	113	167*	100
O=C(Nc1ccc2oc(-c3cccnc3)nc2c1)c1cc2ccccc2o1	0	97	98	119	108	94
COCCn1c(=O)[nH]c2cc(C(=O)Nc3nnc(C)s3)ccc21	0	97	103	105	101	101
Cc1cccc(N/C(N)=N/c2nc(CSc3ccc(Cl)cc3)cc(=O)[nH]2)c1	0	104	96	101	105	97
CCOC(=O)Cc1csc(NC(=O)C(C)c2ccc([N+](=O)[O-])cc2)n1 (stereo not given)	0	105	108	103	92	107
O=C(c1cc(-c2cccc(Cl)c2)on1)N1CCc2ccccc2C1	0	166*	105	99	89	68
CC(NC(=O)c1ccc([N+](=O)[O-])o1)C12CC3CC(CC(C3)C1)C2 (stereo not given)	0	?	16*[may fluoresce violet]	?	40	?
O=C(Nc1ccc(Br)cc1)C1C2C=CC3(O2)C1C(=O)N(CCN1CCOCC1)C3C(=O)NC1CCCCC1 (stereo not given)	0	?	57	438*[may fluoresce violet]	88	25
c1ccc(OCCSc2nc3ccccc3[nH]2)cc1	0	?	44*[may fluoresce violet]	182*[may fluoresce violet]	103	nt
O=C(N/N=C/c1ccccc1O)C(=O)Nc1ccccn1	0	88	106	102	109	92
COc1cc([N+](=O)[O-])ccc1NC(=S)NC(=O)CC(C)(C)C	0	106	106	102	106	111
O=C(NC(=S)Nc1ccc2ncccc2c1)c1ccccc1	0	95	99	102	102	98
